# Measured values: PubChem BioAssay
# Records with an inconclusive call do not appear. Calls of active or inactive are those of the source.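 Rule for the calls, unless noted: active = normalized viability below 100% at a tested concentration; inactive = the rest.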
# Key:
# [1] = growth inhibition of DIPG glioma cells, dose response, cell-based, SU-DIPG-XVII, MIPE5.0, CellTiter-Glo, qHTS (AID 1347060; cut-off not given, nearly all actives have AC50 up to about 26 µM;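 for AC50: cells exposed to compound for 48 hours before viability readout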); conditions: SU-DIPG-XVII viability, CellTiter-Glo ATP luminescence
# [2] = growth inhibition of DIPG glioma cells, dose response, cell-based, JHH-DIPG-1, MIPE4.0, CellTiter-Glo, qHTS (AID 1347062; cut-off not given, nearly all actives have AC50 up to about 27 µM;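 for AC50: cells exposed to compound for two days before readout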); conditions: JHH-DIPG-1 viability, CellTiter-Glo ATP luminescence
# [3] = growth inhibition of DIPG glioma cells, dose response, cell-based, SU-DIPG-IV, MIPE4.0, CellTiter-Glo, qHTS (AID 1347063; cut-off not given, nearly all actives have AC50 up to about 30 µM;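 note: compound exposure lasted 48 hours before the viability readout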); conditions: SU-DIPG-IV viability, CellTiter-Glo ATP luminescence
# [4] = viability loss in pontine glioma line – cell-based, SU-DIPG-XXV, MIPE5.0, CellTiter-Glo, qHTS, dose response (AID 1347065; cut-off not given, nearly all actives have AC50 up to about 26 µM;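 note: cells exposed to compound for 48 hours before ATP readout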); conditions: CellTiter-Glo ATP luminescence
# [5] = sensitizers of A549 cells to miR-34 induction, primary screen, imaging, A549 dox-inducible miR-34, nuclei and caspase counts (AID 1347080;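 active = compounds whose cell count with miR-34 switched on is under 0.7 times the count with it off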); conditions: A549 miR-34 inducible, Hoechst nuclei count, 48 h
# [6] = modifiers of HSF1 nuclear foci, imaging, Selleck Cancer Library (AID 1347162; in the data active = plate-normalised HSF1 focus index below about 0.46); conditions: human cells, at 10 µM; SSMD: measured here: HSF1 foci SSMD mean; cell count: measured here: cell number; plate-normalised HSF1 focus index: stronger effect = lower value
# [7] = survival rescue of mitochondrial mutant cells in low glucose, primary screen, MELAS cybrids, Rieske KO mouse fibroblasts, CellTiter-Glo (AID 1508586;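 active = mean z-score across replicates of 1.96 or higher in either the MELAS or the Rieske mutant cell line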;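 note: z relative to plate mean and SD of compound and empty wells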)
# [8] = ovarian cancer cell viability with rucaparib, profiling panel, oncology-focused library, rucaparib conditional (AID 1508598); conditions: patient-derived ovarian cancer cells, CellTiter-Glo viability, 144 h, stronger effect = lower value
# [9] = SU-DIPG-VI glioma cell viability, MIPE4.0 library, CellTiter-Glo luminescence, qHTS (AID 1347066; cut-off not given, nearly all actives have AC50 up to about 30 µM;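 note: cells exposed to compound for 48 hours before readout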); conditions: CellTiter-Glo ATP luminescence
# [10] = JHH-DIPG-1 glioma cell viability, MIPE5.0 library, CellTiter-Glo luminescence, qHTS (AID 1347067; cut-off not given, nearly all actives have AC50 up to about 26 µM;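 note: cells exposed to compound for 48 hours before readout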); conditions: JHH-DIPG-1 glioma viability, CellTiter-Glo ATP luminescence
# [11] = SU-DIPG-XXV glioma cell viability, MIPE5.0 library, qHTS (AID 1347068; cut-off not given, nearly all actives have IC50 up to about 30 µM;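 for IC50: cells exposed to compound for 48 hours before viability readout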)
# [12] = stronger effect = lower value, cell number ratio, induced over uninduced
# [13] = measured here: relative caspase fold change +Dox/-Dox
# [14] = measured here: total cells with miR-34 induction, stronger effect = lower value
# [15] = measured here: total cells without miR-34 induction
# [16] = MELAS cybrid survival, CellTiter-Glo 48 h, stronger effect = higher value
# [17] = Rieske KO mouse fibroblast survival, CellTiter-Glo 72 h
structure (smiles),measurement,setting,value
C=CCn1c(=O)c2cnc(Nc3ccc(N4CCN(C)CC4)cc3)nc2n1-c1cccc(C(C)(C)O)n1,AC50,[1],4170 nM (active)
same,AC50,[2],418 nM (active)
same,AC50,[3],11800 nM (active)
same,AC50,[4],1050 nM (active)
same,fold change,[5]; [12],1.27 (inactive)
same,fold change,[5]; [13],0.673
same,cell count,[5]; [14],1400
same,cell count,[5]; [15],1100
same,SSMD,[6],1.04
same,cell count,[6],6680
same,plate-normalised HSF1 focus index,[6],1.07 (inactive)
same,z-score,[7]; [16],0.245 (inactive)
same,z-score,[7]; [17],1.66
same,viability,"[8]; at 0.000305 µM, OCI-C5x cells, with rucaparib 10 µM, 100% = cells with rucaparib alone",126% (inactive)
same,viability,"[8]; at 0.000305 µM, OCI-C5x cells, without rucaparib",107% (inactive)
same,viability,"[8]; at 0.000305 µM, OCI-P5x cells, with rucaparib 20 µM, 100% = cells with rucaparib alone",88.3% (active)
same,viability,"[8]; at 0.000305 µM, OCI-P5x cells, without rucaparib",91.1% (active)
same,viability,"[8]; at 0.00122 µM, OCI-C5x cells, with rucaparib 10 µM, 100% = cells with rucaparib alone",122% (inactive)
same,viability,"[8]; at 0.00122 µM, OCI-C5x cells, without rucaparib",109% (inactive)
same,viability,"[8]; at 0.00122 µM, OCI-P5x cells, with rucaparib 20 µM, 100% = cells with rucaparib alone",102% (inactive)
same,viability,"[8]; at 0.00122 µM, OCI-P5x cells, without rucaparib",98.1% (active)
same,viability,"[8]; at 0.00488 µM, OCI-C5x cells, with rucaparib 10 µM, 100% = cells with rucaparib alone",121% (inactive)
same,viability,"[8]; at 0.00488 µM, OCI-C5x cells, without rucaparib",107% (inactive)
same,viability,"[8]; at 0.00488 µM, OCI-P5x cells, with rucaparib 20 µM, 100% = cells with rucaparib alone",102% (inactive)
same,viability,"[8]; at 0.00488 µM, OCI-P5x cells, without rucaparib",98.9% (active)
same,viability,"[8]; at 0.0195 µM, OCI-C5x cells, with rucaparib 10 µM, 100% = cells with rucaparib alone",120% (inactive)
same,viability,"[8]; at 0.0195 µM, OCI-C5x cells, without rucaparib",102% (inactive)
same,viability,"[8]; at 0.0195 µM, OCI-P5x cells, with rucaparib 20 µM, 100% = cells with rucaparib alone",88.1% (active)
same,viability,"[8]; at 0.0195 µM, OCI-P5x cells, without rucaparib",97.6% (active)
same,viability,"[8]; at 0.0781 µM, OCI-C5x cells, with rucaparib 10 µM, 100% = cells with rucaparib alone",104% (inactive)
same,viability,"[8]; at 0.0781 µM, OCI-C5x cells, without rucaparib",96.7% (active)
same,viability,"[8]; at 0.0781 µM, OCI-P5x cells, with rucaparib 20 µM, 100% = cells with rucaparib alone",82.5% (active)
same,viability,"[8]; at 0.0781 µM, OCI-P5x cells, without rucaparib",92.8% (active)
same,viability,"[8]; at 0.313 µM, OCI-C5x cells, with rucaparib 10 µM, 100% = cells with rucaparib alone",69.6% (active)
same,viability,"[8]; at 0.313 µM, OCI-C5x cells, without rucaparib",55.3% (active)
same,viability,"[8]; at 0.313 µM, OCI-P5x cells, with rucaparib 20 µM, 100% = cells with rucaparib alone",65.5% (active)
same,viability,"[8]; at 0.313 µM, OCI-P5x cells, without rucaparib",59.9% (active)
same,viability,"[8]; at 1.25 µM, OCI-C5x cells, with rucaparib 10 µM, 100% = cells with rucaparib alone",54.7% (active)
same,viability,"[8]; at 1.25 µM, OCI-C5x cells, without rucaparib",40.2% (active)
same,viability,"[8]; at 1.25 µM, OCI-P5x cells, with rucaparib 20 µM, 100% = cells with rucaparib alone",45.8% (active)
same,viability,"[8]; at 1.25 µM, OCI-P5x cells, without rucaparib",23.7% (active)
same,viability,"[8]; at 5 µM, OCI-C5x cells, with rucaparib 10 µM, 100% = cells with rucaparib alone",35.9% (active)
same,viability,"[8]; at 5 µM, OCI-C5x cells, without rucaparib",25.1% (active)
same,viability,"[8]; at 5 µM, OCI-P5x cells, with rucaparib 20 µM, 100% = cells with rucaparib alone",14.5% (active)
same,viability,"[8]; at 5 µM, OCI-P5x cells, without rucaparib",7.98% (active)
Cc1ccc(S(=O)(=O)OCC(=O)Nc2ccc(C(=O)O)c(O)c2)cc1,outcome,[1],inactive
same,outcome,[2],inactive
same,outcome,[3],inactive
same,outcome,[4],inactive
same,outcome,[9],inactive
same,outcome,[10],inactive
same,outcome,[11],inactive
same,fold change,[5]; [12],0.894 (inactive)
same,fold change,[5]; [13],0.798
same,cell count,[5]; [14],6690
same,cell count,[5]; [15],7480
same,z-score,[7]; [16],-0.344 (inactive)
same,z-score,[7]; [17],0.295
CC(C)c1cnn2c(NCc3ccccc3)cc(N[C@@H](CO)[C@H](O)CO)nc12,AC50,[1],263 nM (active)
same,AC50,[2],418 nM (active)
same,AC50,[3],187 nM (active)
same,AC50,[4],235 nM (active)
same,AC50,[10],417 nM (active)
same,IC50,[11],468 nM (active)
